Screens from PubChem BioAssay.
Pf growth 96h = Primary qHTS for delayed death inhibitors of the malarial parasite plastid, 96 hour incubation. P. falciparum luciferase reporter growth, 96 h. Potency, µM (series often up to 28.7 µM), actives largely listed as inhibitors. hit rate 6.9% among 320,000
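Two-generation exposure (96 h) targets delayed-death phenotype. Reporter parasites carrying integrated firefly luciferase, in red cells at 2% hematocrit and 0.05% parasitemia final, kept at 37 C, 5% CO2; luminescence loss indicates inhibition.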
HCMV inh = qHTS Assay for inhibitors of the human cytomegalovirus (HCMV). HFF cells, HCMV-luciferase reporter, 72 h; stronger effect = lower value. activity change, negative = inhibition, % at 57.5 µM. hit rate 4.5% among 410,000. AID 1259415, 2018; in the data active = activity change below about -60%; inconclusive = no clear call, values can overlap the other calls; inactive = above about -39%
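HFF cells seeded 16 h at 37C, treated with compounds, infected with luciferase-reporter HCMV at MOI 1 PFU/cell; luciferase read at 72 h post infection, normalized to buffer-only and Salinomycin controls.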
HCV inhibitor = qHTS Assay for Inhibitors of Hepatitis C Virus (HCV); Huh7.5.1 HCVcc-Cre infection, luciferase reporter, 44 h; Potency, µM (highest dose often 41.8 µM), usual class: inhibitors; hit rate 3.4% among 340,000
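Reporter virus HCVcc-Cre (~0.5 moi) infects cells exposed to compound; seeding density 1,000 cells/well with 4 h settling beforehand. Luminescence, 15 sec read, taken 44 h post-infection following a 15 min RT substrate incubation.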
MARV entry inh = qHTS for inhibitors of binding or entry into cells for Marburg Virus; Potency, µM (titrated, usually from 37.8 µM), most hits filed as inhibitors; hit rate 1.8% among 300,000; AID 540276, 2011; Marburg virus pseudotyped entry inhibition, cell reporter; calls by dose curve; tested in HEK293 cells
Lassa entry inh = qHTS for Inhibitors of binding or entry into cells for Lassa Virus | Lassa virus pseudotype entry inhibition, cell reporter | Potency, µM (doses to about 37.9 µM), hits mostly inhibitors | hit rate 1.2% among 300,000 | AID 540256, 2011; calls by dose curve; tested in HEK293 cells; also: nearly all actives have a fitted effect of over 50% in size
Pf growth 48h = Primary qHTS for delayed death inhibitors of the malarial parasite plastid, 48 hour incubation. P. falciparum luciferase growth in erythrocytes, 48 h. Potency, µM (highest dose often 28.7 µM), actives largely listed as inhibitors. hit rate 5.9% among 310,000. AID 504832, 2011
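Luciferase-expressing parasites in RBCs, 2% Hct / 0.1% parasitemia final; RPMI 1640 + 0.5% Albumax; 37 C, 5% CO2, one generation; luminescence read-out, lower signal = inhibition.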
Hits are given with their value; – = inactive; ? = inconclusive; · = not tested or not shown; [ ] = dose if it differs, or a comment. This is a sample that favours compounds with a hit; in the whole collection about 14% have one here. Unless noted, calls follow the shape of the dose curve; as a rule, active = well fitted inhibition curve with a large enough effect; inconclusive = small, poorly fitted or top-dose-only effect, or another doubt; inactive = no such curve, though single readings can be large or run the other way.

SMILES | Pf growth 96h | HCMV inh | HCV inhibitor | MARV entry inh | Lassa entry inh | Pf growth 48h
CCN1CCN(c2ccc(NC(=O)COc3ccc(Cl)cc3C)cc2)CC1 | · | ? | 10µM | · | · | ·
c1csc(CNc2ncnc3nc[nH]c23)c1 | ? | – | – | – | – | –
Cc1ccccc1NC(=O)C1COc2ccccc2O1 (stereo not drawn) | – | – | – | · | · | –
O=C(Nc1cccc(F)c1)N1C[C@H]2[C@@H](c3ccccc31)[C@H](CO)N2C(=O)c1cccnc1 | · | – | · | · | · | ·
COc1ccc(-c2cc(C(=O)Nc3sc4c(c3C#N)CCCC4)c3ccccc3n2)cc1 | – | – | ? | ? | – | –
Cc1[nH][nH]c(=O)c1C(c1ccccc1[N+](=O)[O-])C(C#N)C#N (stereo not drawn) | 13µM | – | – | – | – | –
O=S(=O)(Nc1cccc(-c2cn3cccnc3n2)c1)c1ccccc1 | ? | – | – | – | – | ?
CC(C)c1ccc(NC(c2nnc(-c3ccccc3)o2)c2ccc(F)cc2Cl)cc1 (stereo not drawn) | · | – | · | · | – | ·
C=CCSc1nc(N)c(C(=O)Nc2ccccc2)cc1C#N | – | – | 3.55µM | ? | – | ·
COc1cccc(C(C)(O)c2nc(-c3ccc(S(C)(=O)=O)cc3)cs2)c1 (stereo not drawn) | · | -85.7 | · | · | · | ·
Cc1nn(-c2cccc(Cl)c2)c2nc(-c3ccncc3)cc(C(=O)N3CCOCC3)c12 | 6.6µM | – | 7.9µM | – | ? | ?
CCCCN(C(=O)CSc1nnnn1C)C1CCS(=O)(=O)C1 (stereo not drawn) | – | – | – | · | · | –
O=C(Cn1cc[n+](Cc2ccccc2)c1)c1ccc([N+](=O)[O-])cc1 | – | ? | ? | ? | ? | ?
O=C(Nc1ccccc1SCC1CSc2nc3ccccc3c(=O)n21)c1ccccc1 (stereo not drawn) | ? | -69.8 | – | ? | ? | ?
CCOC(=O)c1ccc(N2C(=O)c3n[nH]c(-c4cccs4)c3C2c2ccc(OC)cc2OC)cc1 (stereo not drawn) | · | -92 | · | ? | ? | ·
Cc1ccc2c(c1)-c1cc(C)nn1C(c1cc(Br)ccc1O)N2 (stereo not drawn) | · | – | · | – | – | ·
COc1cccc(NC(=S)/C(=C(\[O-])c2cc(C)n(-c3ccccc3F)c2C)[n+]2ccc(N(C)C)cc2)c1 | 4.1µM | -95 | ? | · | · | ?
O=C1CC(Sc2nnnn2-c2ccccc2)C(=O)N1c1cccc(Cl)c1 (stereo not drawn) | ? | -61.8 | ? | ? | ? | –
COc1cc(C(=O)N/C(=C/c2ccc(F)cc2)C(=O)NC(C(=O)O)c2ccccc2)cc(OC)c1OC (stereo not drawn) | ? | – | – | · | · | –[0.00184 µM]
O=C1NC2C(=CC(O)C(O)C2O)c2cc3c(c(O)c21)OCO3 (stereo not drawn) | · | -101 | 0.25µM | ? | ? | ·
CCC(NC(=O)Nc1cccc(C)c1)c1c(-n2cccc2)sc2c1CCN(C)C2 (stereo not drawn) | · | – | · | · | – | ·
Cc1onc(-c2ccccc2)c1-c1ccnn1S(=O)(=O)c1ccc(Cl)cc1 | 3.3µM | – | – | – | – | ?
CCc1ccc(NS(=O)(=O)c2ccc(C(=O)N(C)C)s2)cc1 | · | – | · | · | – | ·
CC1CCC(N2CCNCC2)CC1 (stereo not drawn) | 15µM | – | – | · | · | –
CC1C(=O)C(=O)C=CN1C (stereo not drawn) | – | · | · | · | · | ?
Cc1ccn2c(Nc3ccc4c(c3)OCCO4)c(-c3cccs3)nc2c1 | · | – | · | – | – | ·
Fc1ccc(-c2nn3ncccc3c2-c2ccnc(Nc3ccc4c(c3)OCCO4)n2)cc1 | · | · | · | · | 7.91µM | ·
CC(C)CNC(=O)C1CCN(c2ccc(S(=O)(=O)N3CCOCC3)cc2[N+](=O)[O-])CC1 | ? | – | – | · | · | ?
COc1ccccc1N1CCN(C(=O)C2CCC(Cn3c(=S)[nH]c4ccccc4c3=O)CC2)CC1 (stereo not drawn) | – | – | ? | ? | – | 10.4µM
